PLK1 PBD inh = PLK1 (human) polo-box domain binding inhibition; P53350; Plk1 PBD binding of FITC phosphopeptide, fluorescence polarization; Potency, µM, without a hit: max response, negative = inhibition, most hits filed as inhibitors; 360,000 compounds, 2.8% hits; AID 720504; note: series mostly up to about 57 µM; % is set by controls: 0 for no effect and ±100 for the full control effect; nearly all actives have a fitted effect of over 65% in size
BAZ2B inh = inhibitors of human BAZ2B bromodomain; Q9UIF8; AlphaScreen BAZ2B-H3K14Ac peptide displacement; Potency, µM (titrated, usually from 114 µM), for the others: at the highest dose activity change, negative = inhibition, usual class: inhibitors; 360,000 compounds, 4.4% hits; note: % is set by controls: 0 for no effect and ±100 for the full control effect; nearly all actives have a fitted effect of over 60% in size
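AlphaScreen luminescence quantifies BAZ2B engagement of H3K14Ac peptide; the protein and biotinylated peptide are both at 50 nM final, buffer PBS pH 7.4 with 0.01% Tween-20, all steps at room temperature.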
G9a inh = inhibitors of human histone lysine methyltransferase G9a; Q96KQ7; G9a H3K9 monomethylation, AlphaScreen, 2 h; Potency, µM (titrated, usually from 102 µM), for inactives: top-dose activity, negative = inhibition, actives largely listed as inhibitors; 350,000 compounds, 8.8% hits; note: % is set by controls: 0 for no effect and ±100 for the full control effect; nearly all actives have a fitted effect of over 75% in size
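AlphaScreen read-out: biotin-H3K9 peptide (500 nM) methylation by 20 nM enzyme with 20 uM SAM, 2 h at room temperature after 15 min compound preincubation; anti-monomethyl H3K9 antibody plus donor/acceptor beads, 10 min dark.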
VDR inh = vitamin D3 receptor (human) inhibition | 400,000 compounds, 0.93% hits | Potency, µM, without a hit: max response, negative = inhibition, hits mostly inhibitors | P11473 | VDR-SRC2-3 peptide fluorescence polarization, 2 h; note: % is set by controls: 0 for no effect and ±100 for the full control effect
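After 23 nl compound addition and a short centrifugation, plates sat for 2 hours at ambient temperature; polarization of fluorescence then indicated loss of VDR binding to peptide SRC2-3.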
HP1b chromo inh = HP1-beta chromodomain-methylated histone interaction inhibition | P83916 | AlphaScreen HP1-beta / biotin-H3K9me3 peptide binding | Potency, µM (highest dose often 114 µM), inactives show at the highest dose activity change, negative = inhibition, most hits filed as inhibitors | 390,000 compounds, 0.56% hits | AID 540317; note: nearly all actives have a fitted effect of over 70% in size
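HP1-beta protein (50 nM final) preincubated 30 min at room temperature with biotinylated H3(1-18)K9me3 peptide (50 nM) in PBS pH 7.4, 0.01% Tween-20, then compound added for 30 min. AlphaScreen streptavidin donor/nickel chelate acceptor beads (10 ug/mL final), 30 min dark, luminescence read.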
JMJD2A Tudor inh = blocks the human JMJD2A Tudor domain. O75164. AlphaScreen JMJD2A-Tudor / H3K4me3 peptide binding. Potency, µM (doses to about 114 µM), for inactives: at the highest dose activity change, negative = inhibition, hits mostly inhibitors. 390,000 compounds, 4.4% hits. AID 504339; note: % is set by controls: 0 for no effect and ±100 for the full control effect; nearly all actives have a fitted effect of over 50% in size
An asterisk follows results filed as active; ? = inconclusive; . = no result given; [ ] = another dose, or the depositor's remark. This is a sample that favours compounds with a hit; in the whole collection about 11% have one here. Calls come from the whole dose curve; as a rule, active = well fitted curve in the direction sought with a large enough effect; inconclusive = small, poorly fitted or top-dose-only effect, or another doubt; inactive = no such curve, though single readings can be large; an effect the other way counts as inactive or inconclusive. Potency is the fitted concentration of half-maximal effect.

SMILES	PLK1 PBD inh	BAZ2B inh	G9a inh	VDR inh	HP1b chromo inh	JMJD2A Tudor inh
CCOC(=O)c1cc(NC(=O)c2ccccc2)c(=O)n2c1oc1ccc(Cl)cc12	.	33%	38%[59 µM]	14%	63%	-3%
CCN1C/C(=C\c2cccc(C)c2)c2nc3ccccc3c(C(=O)O)c2C1	.	?	17%[0.501 µM]	.	.	.
CC(C)CNC(=O)c1cccc(NC(=O)CCc2ccccc2)c1	-12%	6%	.	-10%	46%	3%
COc1cccc(CNC(=O)Cn2ccc3cc(S(=O)(=O)N4CCC(C)CC4)ccc32)c1	9.5µM*	-9%[57.1 µM]	12%	?	15%	?
CCCN(C(=O)CSc1n[nH]c(-c2ccc(OC)cc2)n1)c1c(N)n(Cc2ccccc2)c(=O)[nH]c1=O	3%	2%	45µM*	-1%	22%	-14%
Cc1ccc(C(C)C)c(OCCSc2nc(-c3cccs3)nc3cc(=O)[nH]n23)c1	.	-3%	3%[59 µM]	-1%	11%	-16%
C=CCO/N=C/C1C(=O)CC(C)(C)CC1=O	-9%	?	35µM*	-9%	1%	10µM*
CCc1nnc(NC(=O)CSc2nc(-c3ccc(F)cc3)cc(-c3ccccc3)c2C#N)s1	-16%	-3%	3.2µM*	7%	25%	-13%
Cc1ccccc1-n1c([C@@H]2C[C@H]2c2ccccc2)n[nH]c1=S	-11%	-16%	.	13%	9%	45µM*
c1ccc(Cc2c[nH]c3ccccc23)cc1	-4%	-33%	.	-10%	20%	-20%
COC(=O)C(C(=O)OC)C(CC(=O)c1ccc(Br)cc1)c1ccccc1 (stereo unspecified)	-10%	.	.	2%	65%	40%
O=C(COc1coc(CN2CCN(c3ccccc3F)CC2)cc1=O)NC1CCCC1	-2%	-20%	0%	1%	45%	2%
COc1cccc(Nc2nnc(SCC(=O)Nc3sccc3C(N)=O)s2)c1	-10%	79µM*	-12%[59 µM]	18%	16%[57 µM]	-26%
CCOC(=O)c1ccc(NC(=S)NCCc2ccc(OC)c(OC)c2)cc1	0%	?	.	0%	11%	-12%
Cc1cc(NC(=O)CSc2nc3ccccc3c(=O)n2Cc2ccc(F)cc2)no1	-15%	.	29%[59 µM]	3%	23%	-16%
O=C(CCS(=O)(=O)c1ccccc1Cl)NCc1ccc(F)cc1	?	21%	50µM*	?	66%	-6%
Nc1nc(SCC(=O)NCCCO)nc2sc3c(c12)CCC3	-5%	-7%	-8%	11%	2%	-8%
O=C(Cc1cc(=O)[nH]c(=O)[nH]1)NCc1ccccc1	-8%	5%	25%	-6%	43%	0%
COc1ccc(Br)c(C(=O)N2CCN(S(=O)(=O)c3cccs3)CC2)c1	0%	89µM*	-34%	-19%	46%	-2%
O=C(Cn1cnc([N+](=O)[O-])n1)N/N=C/c1cc(Cl)ccc1O	-1%	28µM*	8%	-11%	19%	32µM*
COc1cc(C2Nc3cccc4cccc(c34)N2)cc(OC)c1O	?	?	7.9µM*	-15%	?	?
COc1ccc(OC)c(-n2c(-c3cccc(C)c3)n[nH]c2=S)c1	?	?	1.1µM*	-9%	-24%	?
COc1ccc(Nc2ncnc3c2cnn3Cc2ccccc2)cc1	-7%	79µM*	50µM*	-7%	2%	89µM*
COc1ccccc1C(=O)NC(=S)Nc1cc(C(=O)O)ccc1C	?	1%	45µM*	-27%	-2%	-3%
COc1ccc(-n2c(=S)[nH]c3cc(C(=O)NCCCN4CCOCC4)ccc3c2=O)cc1OC	-6%	?	35µM*	-16%	34%	22µM*
SMILES	PLK1 PBD inh	BAZ2B inh	G9a inh	VDR inh	HP1b chromo inh	JMJD2A Tudor inh
Nc1nc2c(nc(Br)n2C2OC3COP(=O)(O)O[C@@H]3C2O)c(=O)[nH]1 (stereo partly specified)	.	.	-11%[59 µM]	-13%	.	.
CCOC(=O)C1CCCN(C(=O)CCNS(=O)(=O)c2ccc3c(c2)CCC(=O)N3)C1 (stereo unspecified)	17µM*	5%	-4%	?	?	?
CCn1c(=O)cc(OCC(=O)N2CCCC2)c2ccccc21	27µM*	9%	?	-11%	12%	?
NC(=S)NN=C1c2ccccc2-c2c(F)c(F)c(F)c(F)c21	8.4µM*	.	.	79µM*	?	?
CCN1CCSc2ccc(C(=O)NCc3ccc(F)cc3)cc21	.	?	?	-12%	24%	-36%
CC1CCCCN1C(=O)COC(=O)c1cc([N+](=O)[O-])ccc1N1CCOCC1 (stereo unspecified)	-1%	8%	45µM*	-9%	17%	-8%
COc1ccc(NC(=O)Cc2cccs2)c(OC)c1	-12%	10%	-49%[59 µM]	-1%	41%	-6%
COc1ccccc1NC(=O)CSc1ccc(-c2cccs2)nn1	-1%	2%	?	-7%	24%	2%
O=C1C(=O)N(Cc2ccccc2)C(c2cccc(O)c2)/C1=C(\O)c1ccc2c(c1)OCCO2 (stereo unspecified)	3%	56µM*	45µM*	-8%	35%	-11%
Cc1ccnc(NS(=O)(=O)c2ccc(NC(=O)C3CCCCC3)cc2)n1	-8%	-4%	?	0%	9%	-6%
Cc1cc(C)n(Cc2ccc(C(=O)N/N=C/c3ccc(-c4ccc([N+](=O)[O-])cc4)o3)o2)n1	-21%	20µM*	-24%	4%	?	50µM*
Fc1ccc(N2CCN(Cc3c[nH]c4ccccc34)CC2)cc1	.	?	-10%[59 µM]	.	.	.
COc1ccc(NC(=S)Nc2ccccn2)cc1	-9%	-33%	40µM*	7%	38%	-8%
CN(C(=O)c1cccc(NC(=O)Cc2cccc([N+](=O)[O-])c2)c1)C1CC1	-6%	.	.	-2%	30%	-16%
CCCOc1ccc(CNC(=O)C2CCN(C(=O)c3sccc3-n3cccc3)CC2)cc1	.	-36%	?	-2%	-17%	-35%
Cc1ccc(NC(=O)C2CCCO2)cc1[N+](=O)[O-] (stereo unspecified)	2%	0%	-5%	0%	20%	-10%
COc1ccc(-c2nn(-c3ccccc3)cc2/C=C2/SC(=S)N(CCC(=O)O)C2=O)c(C)c1	12µM*	50µM*	40µM*	?	?	25µM*
O=C(Nc1cc(Cl)ccc1-n1cncn1)c1cc(F)cc(F)c1	-1%	9%	50µM*	?	12%	-5%

Assay outcomes as filed in PubChem BioAssay.
